This assay can be described thus: LNCaP granularity increase inducers, single-point recheck – cell-based, side scatter shift, flow cytometry, confirmation (AID 1069).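 Also: LNCaP human prostate cancer cells in low-serum medium with charcoal-stripped FBS; percent of cells with raised granularity gated so DMSO controls show 10%.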 Particulars: LNCaP differentiation, 4 d, stronger effect = higher value. (In general: Flow cytometry measures light scatter and fluorescence of single cells or particles in a stream.)

Activity calls are given as the source filed them.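 The calls were made as follows: active = high combined rank on largest and smallest cell-count-weighted shift across three tests, rank score above 45, floors 50 and 25 (some results past the limit were not filed as active); inactive = the rest.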

Consider `CCOc1ccc(OCC)c(NC(=O)C2CCCN(S(=O)(=O)c3c(C)noc3C)C2)c1` (configuration not stated), for which the side scatter shift by setting is: (at 100 µM) 19.8% (inactive); (side scatter shift, at 10 µM) 2.05%.

Regarding `CC(C)n1c(=S)[nH]c2c1c(=O)[nH]c(=O)n2C`, the side scatter shift was 8.1% (inactive) (at 100 µM) and 2.4% (side scatter shift, at 10 µM).

With `Cn1cc(CNC(=O)C2c3ccccc3Oc3ccccc32)cn1`, the side scatter shift by setting is: (at 100 µM) 7.3% (inactive); (side scatter shift, at 10 µM) 3%.

Consider `O=C(CCNC(=O)Cn1ccc2ccccc2c1=O)NCCCN1CCN(c2ccccc2F)CC1`, for which the side scatter shift was 35.7% (inactive) (at 100 µM) and 6.15% (side scatter shift, at 10 µM).

On to `CCOC(=O)N1CCC(NC(=O)C2CCCN(Cc3nc(-c4cccc(Cl)c4)oc3C)C2)CC1` (configuration not stated), for which the side scatter shift (at 100 µM) was 21.2% (inactive) and the side scatter shift (side scatter shift, at 10 µM) came to 5.35%.

For `COc1ccc2c(c1OC)C(=O)N(C(C)C(=O)O)C2=O` (configuration not stated), the side scatter shift is, setting by setting: (at 100 µM) 17.9% (inactive); (side scatter shift, at 10 µM) 5.3%.

With `Cc1oc(-c2cccc(Cl)c2)nc1CN1CCCC(C(=O)NCCCN2CCOCC2)C1` (configuration not stated), the side scatter shift reads like this: (at 100 µM) 27.3% (inactive); (side scatter shift, at 10 µM) 23.6%.

For `COc1ccc(C(CC(=O)O)NC(=O)Cc2ccccc2)cc1` (configuration not stated), the side scatter shift is, setting by setting: (at 100 µM) 2.7% (inactive); (side scatter shift, at 10 µM) 3.1%.

`Cc1ccc(Cn2c(C(=O)NCCCN3CCOCC3)cc3sccc32)cc1`: the side scatter shift runs as follows: (at 100 µM) 20.1% (inactive); (side scatter shift, at 10 µM) 10.8%.

Turning to `Cc1ccc(OCC(O)Cn2c(=N)n(CCN3CCCCC3)c3ccccc32)cc1` (configuration not stated), the side scatter shift is 23.1% (active) (at 100 µM) and 65.5% (side scatter shift, at 10 µM).

Consider `Cc1nn(Cc2ccc(F)cc2)c(C)c1NC(=O)c1cc(-c2ccc3c(c2)OCO3)on1`, for which the side scatter shift is 4.8% (inactive) (at 100 µM) and 1.1% (side scatter shift, at 10 µM).

Take `Cn1c(=O)cc(SCC(=O)NCCCN2CCN(c3ccccc3F)CC2)c2ccccc21`: the side scatter shift by setting is: (at 100 µM) 70.5% (active); (side scatter shift, at 10 µM) 12.8%.

For the molecule `Cc1ccccc1-c1nc(CN2CCC(C(=O)O)CC2)c(C)o1`, the side scatter shift was 3.7% (inactive) (at 100 µM) and 1.25% (side scatter shift, at 10 µM).

Regarding `Cc1ccccc1Cn1cnc2c(cnn2C(C)(C)C)c1=O`, the side scatter shift runs as follows: (at 100 µM) 15.4% (inactive); (side scatter shift, at 10 µM) 5.05%.

For the molecule `O=C(Nc1ccc2oc(Cc3ccc(Cl)cc3)nc2c1)c1cccnc1`, the side scatter shift reads like this: (at 100 µM) 17.6% (inactive); (side scatter shift, at 10 µM) 6.7%.

For `Cc1oc(-c2ccc(Cl)cc2)nc1CN1CCC(C(=O)NCCCN2CCCC2=O)CC1`, the side scatter shift (at 100 µM) was 11.8% (inactive) and the side scatter shift (side scatter shift, at 10 µM) stood at 1.8%.

Turning to `CN(C)c1ccc(-c2nn3c(-c4ccc(Cl)cc4Cl)nnc3s2)cc1`, the side scatter shift (at 100 µM) was 50% (inactive) and the side scatter shift (side scatter shift, at 10 µM) stood at 4.15%.

For `Cc1ccccc1-c1nc(CN2CCC(C(=O)NCCC3=CCCCC3)CC2)c(C)o1`, the side scatter shift is, setting by setting: (at 100 µM) 9.1% (inactive); (side scatter shift, at 10 µM) 24.8%.

Consider `O=c1cc(N2CCN(c3ccc(F)cc3)CC2)[nH]c(=O)n1C1CCCCC1`, for which the side scatter shift reads like this: (at 100 µM) 16.8% (inactive); (side scatter shift, at 10 µM) 5.4%.

In the case of `CCn1c(=S)ccc2ccc(OC)cc21`, the side scatter shift (at 100 µM) is 12.9% (inactive) and the side scatter shift (side scatter shift, at 10 µM) worked out at 1.95%.

In the case of `c1cncc(-c2nc3ccccc3o2)c1`, the side scatter shift runs as follows: (at 100 µM) 10.2% (inactive); (side scatter shift, at 10 µM) 2.9%.

In the case of `Cc1ccccc1-c1nc(CN2CCC(C(=O)N3CCN(c4ccccn4)CC3)CC2)c(C)o1`, the side scatter shift runs as follows: (at 100 µM) 24.7% (inactive); (side scatter shift, at 10 µM) 12.9%.

For the molecule `CN(CCNC(=O)C1CC(=O)N(c2ccc(F)c(Cl)c2)C1)Cc1ccccc1` (configuration not stated), the side scatter shift reads like this: (at 100 µM) 62% (active); (side scatter shift, at 10 µM) 3.65%.

As for `COCCn1c(=O)[nH]c2cc(C(=O)NCCCN3CCN(c4ccc(F)cc4)CC3)ccc2c1=O`, the side scatter shift reads like this: (at 100 µM) 37.9% (inactive); (side scatter shift, at 10 µM) 6.5%.

Take `Cc1nc2c3cnn(-c4ccccc4)c3ncn2n1`: the side scatter shift runs as follows: (at 100 µM) 5% (inactive); (side scatter shift, at 10 µM) 1.75%.

For `Cc1nnc(NCc2n[nH]c(=O)c3ccccc23)c2ccccc12`, the side scatter shift runs as follows: (at 100 µM) 46.8% (inactive); (side scatter shift, at 10 µM) 6.5%.

For the molecule `CCn1c(SCC(=O)Nc2ccccc2F)nc2c(c1=O)SC(C)C2` (configuration not stated), the side scatter shift is 8% (inactive) (at 100 µM) and 0.85% (side scatter shift, at 10 µM).

For `Cc1ccc(C)c(N2CCN(CCCNC(=O)Cn3cc4c(n3)CCCCC4)CC2)c1`, the side scatter shift (at 100 µM) is 0% (inactive) and the side scatter shift (side scatter shift, at 10 µM) was 7.55%.

As for `O=C(NCCCN1CCN(c2ccccc2F)CC1)C1CCCN(S(=O)(=O)c2cnc[nH]2)C1` (configuration not stated), the side scatter shift by setting is: (at 100 µM) 7.3% (inactive); (side scatter shift, at 10 µM) 4.1%.

In the case of `COC(=O)Nc1sccc1C(=O)Nc1sccc1C(=O)OC`, the side scatter shift reads like this: (at 100 µM) 18.8% (inactive); (side scatter shift, at 10 µM) 8.85%.

With `CCOC(=O)c1[nH]c(C)c(C(=O)N2CCc3ccccc32)c1C`, the side scatter shift is 7.7% (inactive) (at 100 µM) and 15.4% (side scatter shift, at 10 µM).

Consider `CCN1CCN(C(=O)C2CCN(Cc3nc(-c4cccc(Cl)c4)oc3C)CC2)CC1`, for which the side scatter shift runs as follows: (at 100 µM) 16.7% (inactive); (side scatter shift, at 10 µM) 19.1%.

`CCc1ncc(C(O)c2cccc(OC)c2OC)n1C` (configuration not stated): the side scatter shift was 1.4% (inactive) (at 100 µM) and 5.25% (side scatter shift, at 10 µM).

With `CC(C)Cc1nc2oc3c(N4CCN(CCO)CC4)ncnc3c2c2c1CCCC2`, the side scatter shift reads like this: (at 100 µM) 33.3% (inactive); (side scatter shift, at 10 µM) 5.25%.

Consider `CCOC(=O)c1c(C)n(C)c2ccc(OCC(O)CNC(CC)CO)cc12` (configuration not stated), for which the side scatter shift is, setting by setting: (at 100 µM) 58.6% (active); (side scatter shift, at 10 µM) 3.3%.

Take `COC(=O)c1cc2oc3ccccc3c2n1CC(=O)Nc1ccccc1OC`: the side scatter shift (at 100 µM) is 18.9% (inactive) and the side scatter shift (side scatter shift, at 10 µM) was determined as 8.8%.

With `COc1ccc2nc(NC(=O)C(NS(=O)(=O)c3cccs3)C(C)C)sc2c1` (configuration not stated), the side scatter shift is 35.8% (inactive) (at 100 µM) and 3.1% (side scatter shift, at 10 µM).

With `CCN(CC)CC(=O)Nc1ccc(-c2nc3cc(NC(=O)CN(CC)CC)ccc3o2)cc1`, the side scatter shift (at 100 µM) was 0% (active) and the side scatter shift (side scatter shift, at 10 µM) is 42%.

As to `CC(C)(C)OC(=O)N1CCC(C(=O)N2CCCCCC2)CC1`, the side scatter shift (at 100 µM) is 16.1% (inactive) and the side scatter shift (side scatter shift, at 10 µM) was determined as 7.5%.

Consider `CCOC(=O)c1cc2c(=O)n3ccccc3nc2n(CCCOC)c1=NC(=O)c1cccnc1`, for which the side scatter shift was 9.9% (inactive) (at 100 µM) and 5.75% (side scatter shift, at 10 µM).

With `O=C(NCCCN1CCN(c2ccccc2F)CC1)C1CCN(S(=O)(=O)N2CCOCC2)CC1`, the side scatter shift runs as follows: (at 100 µM) 19.9% (inactive); (side scatter shift, at 10 µM) 7.2%.

The values are drawn from PubChem BioAssay AID1069 (NMMLSC, 2008).
